Active and inactive are the calls of the source.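 The calls were made as follows, unless noted: active = visually confirmed hit in the image check and inhibition above 20%; inconclusive = visually confirmed hit but inhibition not above 20%; inactive = no visual hit in the image check.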
Experiments:
[1] = inhibitors of TNFa-induced NFkB p65 translocation, primary screen, imaging, HUVEC, MLSMR starter and 10KST1 sets (AID 438;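 active = inhibition above 20% together with a positive visual image hit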;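 also: compound added about 3h40 before a 20 min TNFalpha stimulation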;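 as to inhibition: signal is the nuclear over cytoplasmic p65 intensity ratio per well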); conditions: HUVEC TNFa-induced p65 nuclear translocation; cell count: measured here: nuclei count (cytotoxicity indicator), at 2.08 µM; inhibition: at 2 µM, stronger effect = higher value, 0% TNFa-plus-vehicle, 100% no-TNFa wells
[2] = inhibitors of mutant huntingtin aggregation, primary screen, imaging, exon1htt(103Q)mCFP cells, high-content imaging (AID 483;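 active = visual image review flags a hit and inhibition of aggregation exceeds 20%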;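 also: compound exposure lasted 3 days before fixation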;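 as to nuclei count: percent of the per-plate median nuclei count of sample wells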); conditions: exon1htt(103Q)mCFP cell line, aggregate imaging, at 2 µM; inhibition of aggregation: stronger effect = higher value; nuclei count: measured here: cell count, toxicity
[3] = inhibitors of E-selectin induction by TNFa, primary screen, imaging, HUVEC, immunofluorescence, MLSMR starter and 10KST1 sets (AID 487); conditions: HUVEC TNFalpha-induced E-selectin immunofluorescence imaging, at 2 µM; inhibition: stronger effect = higher value; nuclei count: measured here: cell number, toxicity;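 as to inhibition: signal is fraction of cell area covered by stained E-selectin grains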;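 as to nuclei count: 100% = median nuclei count of all wells on the same plate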
[4] = biological target: Voltage-gated potassium channel subunit beta-2 (Rattus norvegicus) (UniProt P62483); test: KvBeta enzyme negative modulators, primary screen, biochemical, NADPH fluorescence (AID 622;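 active = fluorescence slope higher than the sample average by over 3 SD, cut at about -0.22 in these data, passing the limit was not always enough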;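 also: slope of raw intensity against log time taken from 70 to 1610 s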); conditions: recombinant KvBeta, 4-cyanobenzaldehyde reduction, at 10 µM, stronger effect = higher value
[5] = biological target: Voltage-gated potassium channel subunit beta-2 (Rattus norvegicus) (UniProt P62483); test: KvBeta positive modulators, primary screen, biochemical, NADPH fluorescence (AID 623;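 active = NADPH fluorescence slope more negative than the mean of all samples by about 3 SD, 99.7% confidence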;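 also: fluorescence intensity change per second fitted from 20 to 320 s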); conditions: Recombinant KvBeta, NADPH fluorescence decrease slope, 10 min; at 10 µM; stronger effect = lower value
[6] = biological target: Alpha-2C adrenergic receptor (Homo sapiens) (UniProt P18825); test: modulators of alpha2C/GIRK thallium flux, primary screen, cell-based, HEK293 alpha2C/GIRK1/2 (AID 624;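 active = fluorescence slope after compound addition differing from the mean of all screened samples at 99.7% confidence, in either direction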;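 also: slope of fluorescence ratio to pre-addition baseline per second over 15 to 24 s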); conditions: thallium flux BTC fluorescence, at 10 µM, actives lie on both sides
[7] = inhibitors of Sendai virus-induced IRF3 signaling, primary screen, TLR/RLR signaling modifier project, cell-based, Sendai virus stimulus, luciferase, 10K MLSCN set (AID 602276;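 active = inhibition at or above 50% at 10 µM; inactive = inhibition below 50%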;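 also: firefly luciferase from ISG56 promoter only with Renilla not read in this screen; 0% = Sendai virus plus DMSO and 100% = medium plus DMSO without virus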); conditions: HEK293 RL24 IRF3 luciferase reporter, at 10 µM, stronger effect = higher value
[8] = inhibitors of poly I:C-induced TLR3 signaling, primary screen, cell-based, poly I:C stimulus, luciferase, 10K MLSCN set (AID 602277;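 active = inhibition of the reporter signal at or above 50%; inactive = inhibition below 50%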); conditions: HEK293-TLR3 RL24 IRF3 luciferase reporter, at 10 µM, stronger effect = higher value

Alpha-2C adrenergic receptor (Homo sapiens), sequence (P18825 whole entry, looked up): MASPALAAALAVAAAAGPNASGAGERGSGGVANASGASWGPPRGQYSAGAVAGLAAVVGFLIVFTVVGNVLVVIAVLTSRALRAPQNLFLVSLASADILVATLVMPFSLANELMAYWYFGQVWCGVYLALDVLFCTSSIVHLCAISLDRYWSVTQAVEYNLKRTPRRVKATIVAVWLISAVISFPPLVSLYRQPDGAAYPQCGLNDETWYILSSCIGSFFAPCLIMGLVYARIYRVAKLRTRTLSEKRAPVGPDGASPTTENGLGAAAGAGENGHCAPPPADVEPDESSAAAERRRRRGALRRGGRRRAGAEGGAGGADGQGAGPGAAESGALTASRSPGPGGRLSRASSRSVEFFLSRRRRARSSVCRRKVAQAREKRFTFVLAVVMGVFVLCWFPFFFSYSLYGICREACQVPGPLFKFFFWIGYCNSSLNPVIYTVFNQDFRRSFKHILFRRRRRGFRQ
Voltage-gated potassium channel subunit beta-2 (Rattus norvegicus), sequence (P62483 whole entry, looked up): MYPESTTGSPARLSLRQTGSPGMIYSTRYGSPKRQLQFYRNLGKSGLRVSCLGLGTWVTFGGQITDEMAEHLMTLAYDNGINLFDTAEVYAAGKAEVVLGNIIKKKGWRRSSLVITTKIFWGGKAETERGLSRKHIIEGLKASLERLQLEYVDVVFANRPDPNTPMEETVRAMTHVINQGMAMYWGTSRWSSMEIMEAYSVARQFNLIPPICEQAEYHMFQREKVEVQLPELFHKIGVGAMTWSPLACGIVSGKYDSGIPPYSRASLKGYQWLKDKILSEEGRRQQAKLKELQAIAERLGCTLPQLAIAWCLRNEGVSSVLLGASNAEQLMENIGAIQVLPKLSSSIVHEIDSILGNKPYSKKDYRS

| SMILES | cell count [1] | inhibition [1] | inhibition of aggregation [2] | nuclei count [2] [%] | inhibition [3] | nuclei count [3] [%] | fluorescence slope [4] | NADPH fluorescence slope [5] | slope [6] | inhibition [7] | inhibition [8] |
| --- | --- | --- | --- | --- | --- | --- | --- | --- | --- | --- | --- |
| O=C(Cc1ccccc1)Nc1ccc(CN2CCOCC2)cc1 | 451 | -5.4% (inactive) | -17.1% (inactive) | 104 | -2.9% (inactive) | 107 | -0.418 (inactive) | -3.3e-05 (inactive) | 0.00462 (inactive) | -34% (inactive) | -71.3% (inactive) |
| CC(CCc1ccccc1)NC(=O)C1CCCN(c2nnc(-n3cccc3)s2)C1 (stereo unspecified) | 585 | 5.8% (inactive) | -2.5% (inactive) | 99.3 | -42.8% (inactive) | 102 | -0.57 (inactive) | -3.2e-05 (inactive) | 0.00444 (inactive) | 8.13% (inactive) | 18.5% (inactive) |
| OC1C[N+]2(CCCCC2)C1 | 278 | 9.3% (inactive) | -10.6% (inactive) | 104 | 62.9% (active) | 111 | -0.497 (inactive) | -5.4e-05 (inactive) | 0.00461 (inactive) | 11.5% (inactive) | 10.3% (inactive) |
| O=C(CN(CCc1ccccc1)C(=O)CNS(=O)(=O)c1ccccc1)NCC1CCCO1 (stereo unspecified) | 322 | 11.7% (inactive) | -13.1% (inactive) | 99.8 | -46.7% (inactive) | 109 | -0.481 (inactive) | 2e-05 (inactive) | 0.0066 (inactive) | -8.2% (inactive) | 13.9% (inactive) |
| COCCNC(=O)C(c1ccc(O)cc1)N(Cc1ccco1)C(=O)CCC(=O)Nc1nccs1 (stereo unspecified) | 474 | 6.7% (inactive) | 0.1% (inactive) | 102 | -52.2% (inactive) | 116 | -0.499 (inactive) | 4.7e-06 (inactive) | 0.0061 (inactive) | -12.6% (inactive) | 14.7% (inactive) |
| COc1ccccc1C(=O)n1nc(-c2ccc(Cl)cc2)nc1N | 330 | -1.2% (inactive) | -3.1% (inactive) | 104 | -17.2% (inactive) | 113 | -0.426 (inactive) | 1.8e-05 (inactive) | 0.00385 (inactive) | 2.38% (inactive) | 9.48% (inactive) |
| CC(C)(C)OC(=O)N1CCCC1C(=O)N1CCc2ccccc21 (stereo unspecified) | 411 | 5.6% (inactive) | -0.3% (inactive) | 103 | -19.6% (inactive) | 104 | -0.614 (inactive) | -1.2e-06 (inactive) | 0.00514 (inactive) | 10.9% (inactive) | 33.9% (inactive) |
| CC(C)CN(C(=O)c1ccc(=O)n(C)n1)c1nc2ccccc2s1 | 369 | 4.8% (inactive) | -17.5% (inactive) | 93.5 | -5.9% (inactive) | 112 | -0.332 (inactive) | -7.5e-05 (inactive) | 0.00541 (inactive) | -18.6% (inactive) | -44.4% (inactive) |
| CCCNC(=O)c1ccccc1NC(=O)CN(c1ccccc1OCC)S(C)(=O)=O | 654 | -8.2% (inactive) | -11% (inactive) | 105 | -142% (inactive) | 102 | -0.465 (inactive) | -5.5e-06 (inactive) | 0.00349 (inactive) | -1.76% (inactive) | 20.9% (inactive) |
| CCOC(=O)N1CCN(C(=O)CSc2cc(C)nc3c(-c4ccccc4OC)c(C)nn23)CC1 | 543 | -9.8% (inactive) | -34.4% (inactive) | 122 | 14.7% (inactive) | 110 | -0.54 (inactive) | 1.2e-05 (inactive) | 0.00377 (inactive) | -11.1% (inactive) | -5.36% (inactive) |
| O=C1c2cccnc2C(=O)N1c1cccc(-c2nc3ccccc3o2)c1 | 339 | 9.1% (inactive) | 28.9% (inactive) | 84 | -87.2% (inactive) | 117 | -0.417 (inactive) | -4e-05 (inactive) | 0.00507 (inactive) | 13.3% (inactive) | 13.5% (inactive) |
| O=C(CCCOc1ccccc1)N1CCN(c2ccccn2)CC1 | 232 | -4.8% (inactive) | 15.3% (inactive) | 53.2 | -18.6% (inactive) | 78 | -0.487 (inactive) | -3.3e-07 (inactive) | 0.00525 (inactive) | 2.47% (inactive) | -54.1% (inactive) |
| Cc1ccc(CSC2=NCCN2C(=O)C2CC2)cc1 | 221 | -0.8% (inactive) | 7.2% (inactive) | 100 | -26.8% (inactive) | 107 | -0.604 (inactive) | -2e-05 (inactive) | 0.00584 (inactive) | 11% (inactive) | 11.8% (inactive) |
| CCn1c(SCC(=O)Nc2ccc3c(c2)OCO3)nnc1-c1ccccc1O | 468 | -6.3% (inactive) | 2% (inactive) | 113 | -143% (inactive) | 151 | -0.5 (inactive) | -5.6e-05 (inactive) | 0.0056 (inactive) | 11.9% (inactive) | 0.128% (inactive) |
| O=C(c1ccccc1-c1ccccc1)N1CCN(c2ccccn2)CC1 | 384 | 7.8% (inactive) | -81.8% (inactive) | 17.3 | -93.4% (inactive) | 102 | -0.5 (inactive) | -3.6e-05 (inactive) | 0.00494 (inactive) | 43.1% (inactive) | 26.8% (inactive) |
| CCCCC(=O)NCCc1cc2ccc(OC)cc2[nH]c1=O | 341 | -17% (inactive) | 25.1% (inactive) | 84.4 | -5.9% (inactive) | 91.4 | -0.464 (inactive) | -0.000398 (inactive) | 0.00611 (inactive) | -3.47% (inactive) | 98.8% (active) |
| CCn1c(C(=O)N2CCC(C(=O)N3CCN(c4ccccn4)CC3)CC2)cc2sccc21 | 663 | -12.8% (inactive) | 27.4% (inactive) | 105 | -79.6% (inactive) | 121 | -0.578 (inactive) | -4.7e-05 (inactive) | 0.00642 (inactive) | -5.71% (inactive) | -29% (inactive) |
| COc1ccc(-c2cc3n(n2)CCc2nc4ccccc4n2-3)cc1 | 415 | -32.3% (inactive) | 30.7% (inactive) | 123 | 37% (inactive) | 127 | -0.433 (inactive) | -1.6e-05 (inactive) | 0.00599 (inactive) | 12.2% (inactive) | -17.1% (inactive) |
| CC(NC(=O)C1CCCN(S(=O)(=O)c2cccs2)C1)c1ccccc1 (stereo unspecified) | 816 | -1.4% (inactive) | -6.6% (inactive) | 106 | -1.1% (inactive) | 112 | -0.583 (inactive) | -4.2e-05 (inactive) | 0.00498 (inactive) | 12.2% (inactive) | 34.2% (inactive) |
| Cc1c(NC(=O)C(C)OC(=O)c2cc3c4ccccc4n(C)c3s2)c(=O)n(-c2ccccc2)n1C (stereo unspecified) | 405 | -1.3% (inactive) | -35.1% (inactive) | 67.6 | -1.3% (inactive) | 107 | -0.481 (inactive) | -3.8e-06 (inactive) | 0.0038 (inactive) | 25.6% (inactive) | 34.4% (inactive) |
| COc1ccc(S(=O)(=O)C(C#N)c2nc3ccccc3nc2N2CCCC(C)C2)cc1 (stereo unspecified) | 714 | -5% (inactive) | -12.7% (inactive) | 92.2 | 16% (inactive) | 113 | -0.417 (inactive) | 7.1e-06 (inactive) | 0.00445 (inactive) | 13% (inactive) | 0.928% (inactive) |
| COc1ccc(OC)c2[nH]c(=O)c(CCNC(=O)C(C)C)cc12 | 629 | -21.1% (inactive) | 7.9% (inactive) | 79.4 | -27.3% (inactive) | 112 | -0.56 (inactive) | -1.8e-05 (inactive) | 0.00598 (inactive) | -3.11% (inactive) | 9.79% (inactive) |
| Cc1ccc(NC2=NCC(=O)N2c2ccc3c(c2)OCCO3)c(C)c1 | 463 | -14.4% (inactive) | -2.6% (inactive) | 116 | -20.7% (inactive) | 97.3 | -0.498 (inactive) | -3.6e-05 (inactive) | 0.00458 (inactive) | 5.69% (inactive) | 7.01% (inactive) |
| Cc1cc(Cl)ccc1OCCCC(=O)NO | 375 | 0.8% (inactive) | -15% (inactive) | 65.5 | -31.4% (inactive) | 108 | -0.31 (inactive) | -1.1e-05 (inactive) | 0.00525 (inactive) | 9.52% (inactive) | -4.29% (inactive) |
| COCCCN(Cc1ccccn1)S(=O)(=O)Cc1ccccc1 | 510 | -9.9% (inactive) | 4.7% (inactive) | 97.4 | 10% (inactive) | 102 | -0.517 (inactive) | 8e-06 (inactive) | 0.00578 (inactive) | 3.22% (inactive) | 15.9% (inactive) |
| CCOc1cc(S(=O)(=O)Nc2ccccn2)ccc1F | 382 | 4.8% (inactive) | 0.1% (inactive) | 107 | 29.7% (inactive) | 99.7 | -0.62 (inactive) | 4.6e-06 (inactive) | 0.0046 (inactive) | 5.64% (inactive) | -11.5% (inactive) |

Source: PubChem BioAssay
